Data as given in the supplement of paper PMC6763611.

Test system: Plasmodium falciparum NF54
Test: growth inhibition relative to untreated control; higher = more inhibition
Conditions: 72 h
How it was run: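 Growth inhibition was measured by SYBR Green fluorescence, normalised to untreated wells and corrected for background from uninfected erythrocytes. The parasites were P. falciparum NF54 ring stages (1% hematocrit, 1% parasitemia) exposed to single 5 μM or 1 μM doses of test compounds for 72 h at 37 °C, in either minimal RPMI or minimal RPMI containing 2.2 μM folate, 7.3 μM pABA, 7.3 μM pHBA, 111 μM tyrosine, 90 μM phenylalanine and tryptophan.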

[1] = 1 µM, MM + chorismate end-products (CM screening medium)
[2] = 5 µM, MM + chorismate end-products (CM screening medium)

| SMILES | growth inhibition [1] [%] | growth inhibition (1 µM, minimal medium (MM)) [%] | growth inhibition [2] [%] | growth inhibition (5 µM, minimal medium (MM)) [%] |
| --- | --- | --- | --- | --- |
| CO/C=C(/C(=O)OC)c1ccccc1Oc1cc(Oc2ccccc2C#N)ncn1 | 96 | 94.7 | 90.4 | 92.2 |
| O=C1O[C@@H](COc2ccon2)CN1c1cc(F)c(C2=CCN(Cc3ccccc3)CC2)c(F)c1 | 13.6 | < 0 | 54.4 | 28.6 |
| Cc1nn(Cc2ccccc2)c(Cl)c1C(=O)NC1CCCCCC1 | 16.8 | < 0 | < 0 | < 0 |
| CO[C@@H]1CN(c2ccc(C#CC3(O)CN4CCC3CC4)c(Cc3ccccc3)n2)C[C@H]1O (some centres undefined) | 33.3 | < 0 | 42.8 | 9.06 |
| O=C1O[C@@H](CO)CN1c1cc(F)c(C2=CCN(Cc3ccccc3)CC2)c(F)c1 | 19.3 | 23.4 | 45 | 49.9 |
| Cc1nn(C)c(C)c1NS(=O)(=O)c1c(Cl)cc(-c2ccnc(N3CCNCC3)c2)cc1Cl | 55.7 | 79.5 | 84.1 | 89.6 |
| CC1COC(Cn2cncn2)(c2ccc(Oc3ccc(Cl)cc3)cc2Cl)O1 (centres undefined) | 22 | 38.1 | 67.8 | 33.6 |
| CC(C)(C)C(O)C(Oc1ccc(-c2ccccc2)cc1)n1cncn1 (centres undefined) | 46.2 | 5.38 | < 0 | < 0 |
| CCc1nn(C)c(C(=O)NCc2ccc(Oc3ccc(C)cc3)cc2)c1Cl | < 0 | 3.68 | < 0 | < 0 |
| CC1(C)OB(O)c2ccc(C3=NOC(c4cc(Cl)c(F)c(Cl)c4)(C(F)(F)F)C3)cc21 (centres undefined) | 53.3 | 48.1 | 53.9 | 11.9 |
| Cc1cc(C2=NOC(c3cc(Cl)c(F)c(Cl)c3)(C(F)(F)F)C2)ccc1C(=O)NCc1ccc2c(c1)C(C)(C)OB2O (centres undefined) | 19.4 | < 0 | 40.8 | 10.9 |
